Our source for the growth inhibition, inhibition and outcome values is PubChem BioAssay.

A number with no mark means an inactive call. For some of these results: Entries with a potency or affinity are not part of this list. Active and inactive are the calls of the source. Unless noted, the rule behind the calls is not given here.

Experiment [1] is described as follows: antimalarial activity against Dd2 strain (AID 2302;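 active = growth inhibition above 50% at the single 2 µM test dose, taken to imply half-maximal potency below 2 µM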;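 note: 0% = DMSO untreated growth and 100% = chloroquine plus artemisinin killed control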). As to conditions: P. falciparum Dd2 in RBCs, LDH growth readout, 72 h; at 2 µM; active compounds read high.
Experiment [2] is described as follows: HepG2 cytotoxicity, primary screen, cytotoxicity control for P. falciparum antimalarial project, cell-based, ATP luminescence (AID 2303;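 active = inhibition above 50%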;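 note: 0% = DMSO wells and 100% = digitonin-killed cells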). To be noted: HepG2 viability, 24-48 h, at 10 µM, active compounds read high.
Experiment [3] concerns the target L-lactate dehydrogenase (Plasmodium falciparum (isolate CDC / Honduras)) (UniProt Q27743). As to the kind of experiment: PfLDH activity inhibition – cell lysate, 3D7 strain, counter-screen for P. falciparum growth inhibition project (AID 2304).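 Note: 0% = vehicle and 100% = reference inhibitor.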 To be noted: P. falciparum 3D7 crude extract, LDH APAD/NBT absorbance; at 2 µM; active compounds read high.
The nature of experiment [4]: inhibition of 3D7 malaria parasite growth – strain 3D7 (AID 2306).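 Note: 0% = DMSO wells and 100% = chloroquine plus artemisinin control wells.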 As to conditions: P. falciparum 3D7 erythrocytic growth, LDH absorbance, 72 h; at 2 µM; active compounds read high.
For experiment [5], the target named is Calcium-dependent protein kinase 1 (Plasmodium falciparum (isolate 3D7)) (UniProt P62344). The experiment is described as follows: PfCDPK1 kinase inhibitors, biochemical, TCAMS library (AID 1159585; cut-off not given, nearly all actives have IC50 up to about 0.98 µM;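 note: inhibitors leave more ATP so luminescence rises with inhibition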). To be noted: recombinant PfCDPK1, Kinase-Glo ATP depletion luminescence.
Sequence of Calcium-dependent protein kinase 1 (Plasmodium falciparum (isolate 3D7)) (P62344 whole entry, looked up): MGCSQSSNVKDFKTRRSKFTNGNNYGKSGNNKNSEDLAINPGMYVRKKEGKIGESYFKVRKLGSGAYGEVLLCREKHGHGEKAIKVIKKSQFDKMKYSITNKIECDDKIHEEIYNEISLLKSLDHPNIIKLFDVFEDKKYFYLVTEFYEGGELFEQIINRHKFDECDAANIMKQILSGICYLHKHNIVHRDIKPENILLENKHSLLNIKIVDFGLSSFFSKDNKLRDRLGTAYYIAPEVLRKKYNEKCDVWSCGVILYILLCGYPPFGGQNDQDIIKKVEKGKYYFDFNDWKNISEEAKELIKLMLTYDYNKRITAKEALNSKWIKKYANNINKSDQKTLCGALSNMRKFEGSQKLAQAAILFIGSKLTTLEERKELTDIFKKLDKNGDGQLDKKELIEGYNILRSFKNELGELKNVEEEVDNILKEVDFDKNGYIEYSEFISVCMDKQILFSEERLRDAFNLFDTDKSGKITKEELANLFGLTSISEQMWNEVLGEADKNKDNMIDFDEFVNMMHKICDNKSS
Experiment [6] addresses Plasmodium falciparum protein kinase 6 (PK6, PF3D7_1337100) (UniProt Q8IDW1). As to the kind of experiment: PfPK6 kinase inhibitors, biochemical, TCAMS library (AID 1159586). To be noted: recombinant PfPK6, Kinase-Glo ATP depletion luminescence. On the technique in general: In Kinase-Glo more light means more ATP remaining.
Experiment [7] concerns the target Protein kinase 7 (PK7), Plasmodium falciparum 3D7 (PF3D7_0213400) (UniProt Q7YTF7). The experiment is described as follows: inhibition of Plasmodium PK7 catalytic activity – biochemical, TCAMS antimalarial set, Kinase-Glo luminescence (AID 1159587). To be noted: recombinant PfPK7, Kinase-Glo ATP depletion luminescence.
Experiment [8] deals with Calcium-dependent protein kinase 4 (Plasmodium falciparum (isolate 3D7)) (UniProt Q8IBS5). As to the kind of experiment: PfCDPK4 kinase inhibitors, biochemical, TCAMS library (AID 1159588; cut-off not given, nearly all actives have IC50 up to about 0.91 µM). As to conditions: recombinant PfCDPK4, Kinase-Glo ATP depletion luminescence.
Sequence of Calcium-dependent protein kinase 4 (Plasmodium falciparum (isolate 3D7)) (Q8IBS5 whole entry, looked up): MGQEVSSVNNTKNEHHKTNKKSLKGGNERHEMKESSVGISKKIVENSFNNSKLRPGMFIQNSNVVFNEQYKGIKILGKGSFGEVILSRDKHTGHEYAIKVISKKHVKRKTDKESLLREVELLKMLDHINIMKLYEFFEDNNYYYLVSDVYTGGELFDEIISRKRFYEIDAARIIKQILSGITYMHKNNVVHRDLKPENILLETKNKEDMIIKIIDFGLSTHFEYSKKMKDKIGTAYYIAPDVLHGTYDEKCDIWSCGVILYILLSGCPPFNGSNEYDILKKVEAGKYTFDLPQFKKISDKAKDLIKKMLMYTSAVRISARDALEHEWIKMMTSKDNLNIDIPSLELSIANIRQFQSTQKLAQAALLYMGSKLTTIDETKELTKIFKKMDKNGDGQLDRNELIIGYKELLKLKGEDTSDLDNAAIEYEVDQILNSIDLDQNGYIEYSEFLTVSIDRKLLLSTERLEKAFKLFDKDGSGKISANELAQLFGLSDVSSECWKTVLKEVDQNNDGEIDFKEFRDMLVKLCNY

Sequence of L-lactate dehydrogenase (Plasmodium falciparum (isolate CDC / Honduras)) (Q27743 whole entry, looked up): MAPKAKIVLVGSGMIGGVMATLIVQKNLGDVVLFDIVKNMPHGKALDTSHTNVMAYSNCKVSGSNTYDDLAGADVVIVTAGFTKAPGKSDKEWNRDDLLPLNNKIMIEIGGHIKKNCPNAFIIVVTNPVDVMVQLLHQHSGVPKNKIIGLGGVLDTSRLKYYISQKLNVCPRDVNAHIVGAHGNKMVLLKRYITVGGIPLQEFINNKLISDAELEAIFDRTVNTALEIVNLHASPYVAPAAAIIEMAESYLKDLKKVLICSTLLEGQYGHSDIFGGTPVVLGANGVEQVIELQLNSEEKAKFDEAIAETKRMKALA
Sequence of Plasmodium falciparum protein kinase 6 (PK6, PF3D7_1337100) (Q8IDW1 1-305): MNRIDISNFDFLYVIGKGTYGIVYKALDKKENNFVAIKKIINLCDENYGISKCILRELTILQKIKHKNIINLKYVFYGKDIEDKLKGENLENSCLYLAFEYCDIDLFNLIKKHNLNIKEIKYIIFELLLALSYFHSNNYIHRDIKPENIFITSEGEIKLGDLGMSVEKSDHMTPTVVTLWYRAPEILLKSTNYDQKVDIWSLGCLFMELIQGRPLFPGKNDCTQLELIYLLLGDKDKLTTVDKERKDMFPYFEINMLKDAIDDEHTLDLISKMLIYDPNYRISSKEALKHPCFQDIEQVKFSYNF
Sequence of Protein kinase 7 (PK7), Plasmodium falciparum 3D7 (PF3D7_0213400) (Q7YTF7 1-343): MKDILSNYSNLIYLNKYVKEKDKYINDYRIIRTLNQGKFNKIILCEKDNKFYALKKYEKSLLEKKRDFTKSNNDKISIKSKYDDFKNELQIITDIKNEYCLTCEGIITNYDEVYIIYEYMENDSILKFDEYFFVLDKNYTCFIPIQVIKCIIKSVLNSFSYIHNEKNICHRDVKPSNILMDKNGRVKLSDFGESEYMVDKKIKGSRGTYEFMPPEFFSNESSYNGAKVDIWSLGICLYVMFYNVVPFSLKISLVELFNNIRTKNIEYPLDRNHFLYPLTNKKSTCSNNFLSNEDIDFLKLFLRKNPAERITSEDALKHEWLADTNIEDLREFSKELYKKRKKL

With `CC(=O)Nc1nc(C(=O)Nc2cccc(-c3ccc(-c4nc5ccc(F)cc5[nH]4)cc3)c2)cs1`, the growth inhibition in experiment [1] is 32%; in experiment [4] it was 101% (active). Also, the inhibition in experiment [2] is 54% (active); in experiment [3], -4%. The result in experiment [5], in experiment [6], in experiment [7] and in experiment [8] was inactive.

As for `O=S(=O)(Nc1ccc(CCN2CCCCC2CCN2CCCC2)cc1)c1ccc(-c2ccccc2)cc1` (stereo not given), the growth inhibition in experiment [1] is 18%; in experiment [4], 98% (active). Moreover, the inhibition in experiment [2] was 18%; in experiment [3], -1%. Besides, the result in experiment [5], in experiment [6], in experiment [7] and in experiment [8] was inactive.

In the case of `O=C(NC(c1ccccc1)c1ccc2cccnc2c1O)c1ccccc1` (stereo not given), the growth inhibition in experiment [1] was 63% (active); in experiment [4] it was 94% (active). Besides, the inhibition was 53% (active) in experiment [2] and -4% in experiment [3]. The outcome in experiment [5], in experiment [6], in experiment [7] and in experiment [8] was inactive.

For the compound `O=C(c1cc(-c2cccs2)[nH]n1)N1CCN(S(=O)(=O)c2ccc(Cl)s2)CC1`, the growth inhibition is 80% (active) in experiment [1] and 84% (active) in experiment [4]. Also, the inhibition in experiment [2] was 20%; in experiment [3] it was 1%. In addition, the outcome in experiment [5], in experiment [6], in experiment [7] and in experiment [8] was inactive.

Take `CC(=O)CSC(C=Cc1ccc(N(C)C)cc1)=Nc1ccccc1`: the growth inhibition in experiment [1] was 42%; in experiment [4], 81% (active). Also, the inhibition in experiment [2] was 38%; in experiment [3] it was -4%. Further, the result in experiment [5], in experiment [6], in experiment [7] and in experiment [8] was inactive.

As to `COc1ccc(Nc2ncc3c(-c4cccc(NC(=O)Cc5cccnc5)c4)c[nH]c3n2)cc1OC`, the growth inhibition in experiment [1] is 85% (active); in experiment [4], 98% (active). Besides, the results for the inhibition in experiment [2] and in experiment [3] were 27% and 1%, respectively. Further, the result in experiment [5], in experiment [6], in experiment [7] and in experiment [8] was inactive.

`CCN(CC)CCN(Cc1ccc(-c2ccc(C(F)(F)F)cc2)cc1)C(=O)Cn1c(SCc2ccc(F)cc2)nc(=O)c2ccccc21`: the growth inhibition in experiment [1] is 48%; in experiment [4], 98% (active). The inhibition was 47% in experiment [2] and 6% in experiment [3]. In addition, the outcome in experiment [5], in experiment [6], in experiment [7] and in experiment [8] was inactive.

As for `Cc1nc2nc(N)nc(N)c2c(C)c1Cc1ccc(C(N)=O)cc1`, the growth inhibition in experiment [1] is -3%; in experiment [4], 97% (active). Also, the inhibition in experiment [2] was 55% (active); in experiment [3], 3%. In addition, the outcome in experiment [5], in experiment [6], in experiment [7] and in experiment [8] was inactive.

`O=C(Nc1ccc(F)cc1F)NC1CCN(CCCCCNC(=O)[C@@H]2C[C@H]2c2ccc(Cl)c(Cl)c2)CC1`: the figures for the growth inhibition in experiment [1] and in experiment [4] were 32% and 100% (active), respectively. Further, the figures for the inhibition in experiment [2] and in experiment [3] were 41% and 1%, respectively. For the same compound, the outcome in experiment [5], in experiment [6], in experiment [7] and in experiment [8] was inactive.

Consider `Cc1c(CNCCN2CCCCC2)c(C(=O)O)c(C)n1Cc1ccc(Cl)cc1`, for which the results for the growth inhibition in experiment [1] and in experiment [4] were 93% (active) and 97% (active), respectively. Also, the results for the inhibition in experiment [2] and in experiment [3] were 4% and -6%, respectively. Besides, the outcome in experiment [5], in experiment [6], in experiment [7] and in experiment [8] was inactive.

On to `Cc1c(Cn2ncc(N3CCC(N)CC3)c(Cl)c2=O)cccc1NC(=O)Nc1ccc(-c2ccccc2)cc1`, for which the growth inhibition in experiment [1] is 43%; in experiment [4] it was 97% (active). Besides, the figures for the inhibition in experiment [2] and in experiment [3] were 19% and -1%, respectively. Besides, the result in experiment [5], in experiment [6], in experiment [7] and in experiment [8] was inactive.

`COc1ccc(NC(=O)Nc2ccc(-c3ccc(-c4nc5ccccc5[nH]4)cc3)cc2)cc1`: the values for the growth inhibition in experiment [1] and in experiment [4] were 27% and 100% (active), respectively. The inhibition was 22% in experiment [2] and 5% in experiment [3]. Besides, the result in experiment [5], in experiment [6], in experiment [7] and in experiment [8] was inactive.

Regarding `O=C(NC1CC1)c1cnc(N2CCN(Cc3c(F)cccc3Cl)CC2)c(Cl)c1`, the growth inhibition in experiment [1] and in experiment [4] was 93% (active) throughout. The inhibition in experiment [2] was 0%; in experiment [3], -2%. The result in experiment [5], in experiment [6], in experiment [7] and in experiment [8] was inactive.

On to `CN(C)CCN(C)Cc1ccc(-c2ccc3c(Nc4ccc(F)cc4Cl)ccnc3c2)o1`, for which the figures for the growth inhibition in experiment [1] and in experiment [4] were 100% (active) and 101% (active), respectively. Further, the figures for the inhibition in experiment [2] and in experiment [3] were 31% and 5%, respectively. In addition, the result in experiment [5], in experiment [6], in experiment [7] and in experiment [8] was inactive.

As for `Cc1ccc2nc(-c3ccc(C=CC(=O)NCc4ccc(Cl)c(Cl)c4)cc3)[nH]c2c1`, the results for the growth inhibition in experiment [1] and in experiment [4] were 18% and 96% (active), respectively. The inhibition in experiment [2] was 5%; in experiment [3] it was -5%. Also, the result in experiment [5], in experiment [6], in experiment [7] and in experiment [8] was inactive.

With `CC1(C)N=C(N)N=C(N)N1OCC=Cc1ccccc1`, the growth inhibition was 96% (active) in experiment [1] and 94% (active) in experiment [4]. Further, the inhibition is 62% (active) in experiment [2] and -3% in experiment [3]. Moreover, the outcome in experiment [5], in experiment [6], in experiment [7] and in experiment [8] was inactive.

Regarding `COc1ccc(CN2CCCN(Cc3cccc(NC(=O)c4cc5ccccc5s4)c3)CC2)cc1`, the growth inhibition in experiment [1] was 32%; in experiment [4], 94% (active). Also, the results for the inhibition in experiment [2] and in experiment [3] were 32% and 5%, respectively. The outcome in experiment [5], in experiment [6], in experiment [7] and in experiment [8] was inactive.

On to `N#Cc1cccc(/C=C/C(=O)NC2CCC(CCN3CCc4ccc(-c5cnccn5)cc4CC3)CC2)c1` (stereo not given), for which the growth inhibition in experiment [1] is 47%; in experiment [4], 93% (active). The inhibition was 22% in experiment [2] and -1% in experiment [3]. Also, the outcome in experiment [5], in experiment [6], in experiment [7] and in experiment [8] was inactive.

Take `OC(CNc1ccnc(Nc2cccc(Cl)c2)n1)c1cccc(F)c1` (stereo not given): the growth inhibition in experiment [1] was 29%; in experiment [4] it was 90% (active). Besides, the inhibition was 16% in experiment [2] and 3% in experiment [3]. Also, the result in experiment [5], in experiment [6], in experiment [7] and in experiment [8] was inactive.

Take `O=C(Nc1cccc(-c2ccc(-c3nc4ccc(C(F)(F)F)cc4[nH]3)s2)c1)c1ccncc1`: the values for the growth inhibition in experiment [1] and in experiment [4] were 46% and 99% (active), respectively. Besides, the inhibition in experiment [2] is 79% (active); in experiment [3], -13%. For the same compound, the outcome in experiment [5], in experiment [6], in experiment [7] and in experiment [8] was inactive.

A word on the inhibition: it is the drop in the measured response relative to a control, in per cent.
